In PubChem BioAssay (NCATS):
Records with an inconclusive call do not appear. Activity calls are given as the source filed them. Calls come from the whole dose curve; as a rule, active = well fitted inhibition curve with a large enough effect; inconclusive = small, poorly fitted or top-dose-only effect; inactive = flat fitted curve, though single readings scatter.

The compounds below were run against Calcium and integrin-binding protein 1 (Homo sapiens) (UniProt Q99828) (assay: Primary qHTS for Identification of Calcium Integrin Binding Protein 1 (CIB1) Competitor (AID 1508620;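 note: GST tagged CIB1 binding a fluorescein labelled alphaIIb integrin peptide tracer; top concentration of the series differs between compounds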)). Conditions: CIB1-GST / FITC-alphaIIb peptide fluorescence polarization; series mostly up to 114 µM; activity change, negative = inhibition: at the top concentration.
Sequence of Calcium and integrin-binding protein 1 (Homo sapiens) (Q99828 whole entry, looked up): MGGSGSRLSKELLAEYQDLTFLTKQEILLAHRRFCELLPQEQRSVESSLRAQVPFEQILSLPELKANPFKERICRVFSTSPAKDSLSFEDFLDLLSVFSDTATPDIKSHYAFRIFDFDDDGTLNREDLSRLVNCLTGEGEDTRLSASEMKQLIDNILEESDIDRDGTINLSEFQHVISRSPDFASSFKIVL
In short: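 CIB1-GST (1 uM final) and compound incubated 15 min at room temperature before adding FITC-alphaIIb peptide tracer (100 nM final). Competition for binding read by fluorescence polarization (ex 480, em 540) after another 15 min at room temperature.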
% is set by controls: 0 for no effect and ±100 for the full control effect.

| SMILES | activity change, negative = inhibition |
| --- | --- |
| C=C(C(=O)O)[C@@H]1CC=C(CCC(C)=O)[C@@H](C)CC1 | -5.39% (inactive) |
| CC1(C)CCCC2(C)C1C(OC(=O)/C=C/C=C/C=O)C=C1COC(=O)C12O (stereo not drawn) | -8.09% [at 57.7 µM] (inactive) |
| CC[C@@H](C)[C@@H]1OC2(C=C[C@H]1C)C[C@@H]1C[C@H](C/C=C(\C)[C@H](O[C@H]3C[C@H](OC)[C@H](O[C@H]4C[C@H](OC)[C@H](NC(C)=O)[C@H](C)O4)[C@H](C)O3)[C@H](C)/C=C/C=C3\CO[C@H]4[C@H](O)C(C)=C[C@@H](C(=O)O1)[C@@]34O)O2 (stereo partly drawn) | 0.525% [at 57.7 µM] (inactive) |
| CCC/C=C\C=C/CCc1cc(O)c([C@@H]2O[C@H](CO)[C@@H](O)[C@H](O)[C@H]2O)c(O)c1C(=O)OC | 3.42% [at 57.7 µM] (inactive) |
| COc1cc(N2CCC(O)CC2)ccc1Nc1nc(Nc2ccccc2S(=O)(=O)C(C)C)c2[nH]cnc2n1 | -4.66% (inactive) |
| CC(C)(C)c1ccc(C(=O)Nc2cc(Cl)c(Br)cc2C(=O)O)cc1 | -7.98% (inactive) |
| CCC(CC)(NC(=O)C(C)C)C(=O)N[C@@H](CCCN=C(N)N)C(=O)NC1(C(=O)NC(c2ccc(F)cc2)c2ccc(F)cc2)CCCC1 | -7.05% (inactive) |
| C=C1CC2OC(=O)C(=C)C2C(O)/C=C(\C)CCC1O (stereo not drawn) | 0.762% (inactive) |
| C=C1/C(=C/C=C2\CCC[C@]3(C)[C@@H]([C@H](C)CC[C@@H](O)C(C)(C)O)CC[C@@H]23)C[C@@H](O)C[C@@H]1O | -4.64% (inactive) |
| C=C(C=O)[C@]1(O)C[C@@]2(C)C(=CC1=O)C=C[C@H](OC(=O)/C=C/C=C/[C@H](C)CC)[C@@H]2C | -5.48% [at 57.7 µM] (inactive) |
| N#CC(CCCN1CCC(O)(c2ccc(Cl)cc2)CC1)(c1ccccc1)c1ccccc1 | -4.21% (inactive) |
| CC(C)CCCCC(=O)N[C@@H](CO)C(=O)N[C@@H](CC(C)C)C(=O)[C@@]1(CO)CO1 | -4.52% (inactive) |
| C=CC1(C)CC(O)C(C(=C)C(=O)OC)C(O)C1C(=C)CO (stereo not drawn) | 4.99% (inactive) |
| CC1(C)CC[C@]2(C(=O)O[C@@H]3O[C@H](CO)[C@@H](O)[C@H](O)[C@H]3O)CC[C@]3(C)C(=CCC4[C@@]5(C)CC[C@H](O[C@@H]6O[C@H](C(=O)O)[C@H](O)[C@H](O)[C@H]6O)C(C)(C)C5CC[C@]43C)[C@@H]2C1 (stereo partly drawn) | 2.55% [at 30.2 µM] (inactive) |
| C=C1C(=O)OC2C=C(C)CC/C=C(\CO)CC(O)C12 (stereo not drawn) | -3.47% (inactive) |
| CC(=O)N[C@H]1[C@H](O[C@H]2CC[C@@]3(C)C(CC[C@]4(C)C3CC=C3C5CC(C)(C)CC[C@]5(C(=O)O)C(O)C[C@]34C)C2(C)C)O[C@H](CO[C@@H]2O[C@H](C)[C@H](O)[C@H](O)[C@H]2O[C@@H]2OC[C@@H](O)[C@H](O)[C@H]2O)[C@@H](O)[C@@H]1O (stereo partly drawn) | -3.02% [at 30.2 µM] (inactive) |
| COc1ccc(C2(CNC(=O)c3ccc(NC(=O)c4ccco4)cc3)CCOCC2)cc1 | 0.952% (inactive) |
| C[C@@H]1C[C@H]2O[C@@]3(O[C@@H]2C(C)(C)O)C(O)[C@@]2(C)C4CCC5C(C)(C)[C@@H](O[C@H]6OC[C@H](O)[C@@H](O)[C@@H]6O)CC[C@@]56C[C@@]46CC[C@]2(C)C13 (stereo partly drawn) | 0.962% [at 30.2 µM] (inactive) |
| CC[C@H](C)/C=C(C)/C=C/C1=CC2=C(Cl)C(=O)[C@](C)(O)[C@H](OC(C)=O)[C@H]2CO1 | 17.6% [at 57.7 µM] (inactive) |
| COc1cc(C(N)=O)nc(-c2ccccn2)c1O | -19.2% (inactive) |
| O=C(NCCN1CCC(n2c(=O)[nH]c3ccccc32)CC1)c1cc2cc(F)ccc2[nH]1 | 0.426% (inactive) |
| CC[C@H]1OC(=O)[C@H](C)[C@@H](O[C@H]2C[C@@](C)(OC)[C@@H](O)[C@H](C)O2)[C@H](C)[C@@H](O[C@H]2O[C@H](C)C[C@H](N(C)C)[C@H]2O)[C@](C)(O)C[C@@H](C)C(=O)[C@H](C)[C@@H](O)[C@]1(C)O | 2.11% [at 57.7 µM] (inactive) |
| CC(=O)C1=C(O)C=C2Oc3c(C(C)=O)c(O)c(C)c(O)c3[C@]2(C)C1=O | 1.96% (inactive) |
| C=C1C(=O)O[C@@H]2[C@H]1CC[C@H](C)[C@]1(CCC(=O)O1)C2(C)O (stereo partly drawn) | -5.76% (inactive) |
| COc1cc(OC)c(NC(=O)c2ccc(Cc3cc4c(cc3C)C(C)(C)CCC4(C)C)o2)c(OC)c1 | 2.59% (inactive) |
| CC(=O)O[C@@H]1C2=C(O)C(=O)[C@](C)(OC(C)=O)C(=O)C2=CO[C@@]12O[C@@H](C)CC[C@H]2OC(C)=O | -13.9% [at 57.7 µM] (inactive) |
| COC1CC/C=C(\C)C(=O)Nc2cc(O)cc(c2)CC(C)CC(OC)C(O)C(C)/C=C(\C)C1OC(N)=O (stereo not drawn) | -0.733% [at 57.7 µM] (inactive) |
| C=C1C(=O)OC2C1CCC1(C)C(O)CC=C(C)C21 (stereo not drawn) | -13.5% (inactive) |
